# Data as given in PubChem BioAssay AID651814 (National Center for Advancing Translational Sciences (NCATS), 2012).
# Among all 2,100 compounds or so, about 590 (28%) were called active. Another 42% or so got no clear call; they are omitted. Calls follow the shape of the dose curve; as a rule, active = well fitted inhibition curve with a large enough effect; inconclusive = small, poorly fitted or top-dose-only effect; inactive = flat fitted curve, though single readings scatter. The list shows a part of the results.
# Target: DNA dC->dU-editing enzyme APOBEC-3F (Homo sapiens) (UniProt Q8IUX4)
# Sequence (Q8IUX4 whole entry, looked up): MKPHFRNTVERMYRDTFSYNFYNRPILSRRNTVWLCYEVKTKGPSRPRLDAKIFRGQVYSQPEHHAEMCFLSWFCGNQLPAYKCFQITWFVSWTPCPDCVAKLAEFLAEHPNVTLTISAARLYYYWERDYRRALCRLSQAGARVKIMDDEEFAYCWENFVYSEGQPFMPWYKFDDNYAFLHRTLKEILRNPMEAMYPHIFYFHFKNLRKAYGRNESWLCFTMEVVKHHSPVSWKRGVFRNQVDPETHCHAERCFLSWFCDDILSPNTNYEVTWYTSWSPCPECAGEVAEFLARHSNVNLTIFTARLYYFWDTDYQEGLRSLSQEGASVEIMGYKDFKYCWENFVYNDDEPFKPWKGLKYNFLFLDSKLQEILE
# Experiment: qHTS for inhibitors of Vif-A3F interactions: Cherry picks; also: nearly all actives have a fitted effect of over 70% in size;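 as to max response: % of control where 0% means no effect; active compounds raise eYFP fluorescence by blocking Vif-driven A3F loss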
# Conditions: HeLa A3F-eYFP + Vif (tagged APOBEC3F with the HIV-1 protein that degrades it), eYFP fluorescence, 24 h
# How it was run: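 HeLa cells stably expressing A3F-eYFP plus Vif, cultured overnight, then exposed to compounds at several concentrations for 24 h at 37 deg C. Reduced Vif-driven degradation read as rising eYFP fluorescence (488 nm ex/500-530 nm em) by laser-scanning cytometry; MG132 as positive control.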
# Potency is read from the fitted curve at half-maximal effect.
SMILES,max response,Potency
Fc1cccc(F)c1/C=N/NC(=S)Nc1cccnc1,-0.429% (inactive),
CN(C)c1ccc(/C=C2\Cc3ccccc3C2=O)cc1,,5.17 µM (active)
C[n+]1cc(C(=O)N2CCCCC2)ccc1/C=C/c1c[nH]c2ccccc12,,14 µM (active)
CC1=C(n2nnc3ccccc32)C(c2ccccc2)C(C#N)=C(N)O1 (stereo unspecified),-5.98% (inactive),
COc1cccc(/C=N/n2c(C3CCCCC3)n[nH]c2=S)c1O,2.43% (inactive),
CCN(CC)C(=O)CSC(Nc1cccc(F)c1)=C(C#N)C#N,-4.73% (inactive),
Cc1cc(C)c2nc(SCC(=O)N3CC(=O)Nc4ccccc43)c(C#N)cc2c1,,3.96 µM (active)
CCN(CC)c1ccc(/C=N/NC(=S)NC)c(O)c1,-6.91% (inactive),
COC(=O)c1sc2nc(CSc3ccc(Br)cc3)[nH]c(=O)c2c1C,-22% (inactive),
COc1ccc(CCNC(=O)CC2(CC3=NS(=O)(=O)c4ccccc4N3)CCCC2)cc1OC,-0.97% (inactive),
CC(C)CN(CC(C)C)c1ccc(/C=C/c2ccnc3ccccc23)cc1,,20.6 µM (active)
Cc1cccc2cc3c(N)c(C(=O)Nc4ccc(N5CCOCC5)cc4)sc3nc12,,11.2 µM (active)
CSc1ccccc1NC(=O)COC(=O)/C=C/c1ccco1,-23.1% (inactive),
O=C(COc1ccccc1-c1ccccc1)NN=C1CCCC1,-15.6% (inactive),
Cc1cccc(OCCOc2ccccc2C=C(C#N)C#N)c1,-24.6% (inactive),
O=C1c2cccc3c(N4CCCCC4)ccc(c23)C(=O)N1CCO,,15.8 µM (active)
Cc1ccc(CN(C(=O)c2ccccc2F)c2ccccn2)o1,-5.38% (inactive),
Cc1ccc(CNC(=O)Cn2cc(C(=O)c3ccc(Cl)cc3)c(=O)c3ccc(C)nc32)cc1,-28.8% (inactive),
O=S(=O)(Nc1nc2ccccc2nc1N1CCN(c2ccccc2)CC1)c1ccc(F)cc1,-24.2% (inactive),

SMILES,max response,Potency
CCc1ccc2nc(SCC(=O)N3CC(=O)Nc4ccccc43)c(C#N)cc2c1,,15.8 µM (active)
CC(=O)Nc1sc(/C(C#N)=C/c2ccc(Cl)c(Cl)c2)nc1-c1ccc(C)cc1,,2.59 µM (active)
C=C(C)CNC(=S)N/N=C1\CCCCc2ccccc21,0.867% (inactive),
Cc1c(N/N=C(\C#N)C(=O)c2ccc(Cl)cc2)c(=O)n(-c2ccccc2)n1C,-12.8% (inactive),
Cc1ccc(NC(=O)/C=C/c2ccc([N+](=O)[O-])s2)cc1,,5.17 µM (active)
CC1CC(=O)C2=C(C1)OC(N)=C(C#N)C2c1coc2ccccc2c1=O (stereo unspecified),-25.1% (inactive),
O=c1[nH]cnc2n[nH]nc12,,2.31 µM (active)
C=CCN1C(=O)/C(=C\C=C2\N(C)c3ccccc3C2(C)C)SC1=S,,0.461 µM (active)
COc1ccc(-c2csc(-c3ccc(O)cc3)n2)cc1,-24.3% (inactive),
O=C(N/N=C\C=C\c1ccc([N+](=O)[O-])o1)c1cccs1,,12.5 µM (active)
N#C/C(=C/c1ccc(N2CCOCC2)o1)c1ccc(Cl)cc1,,4.61 µM (active)
Cc1ccc(C)c(N2CCN(C(=O)c3cccn4c(=O)c5sccc5nc34)CC2)c1,-29.7% (inactive),
CC(=O)/C(=C\N(C)C)Sc1ccc(Cl)cc1,1.31% (inactive),
COCCNC(=S)NN=C1CCCCCC1,2.16% (inactive),
COc1ccc(Cn2c(C)nc3c(c2=O)c2nc4ccccc4nc2n3Cc2ccco2)cc1,,14.6 µM (active)
Cc1cnc(NC(=O)CC(C)c2ccccc2)s1 (stereo unspecified),-26.1% (inactive),
CCOc1ccc(C2CC(c3c(O)c4ccccc4oc3=O)=NN2c2ccccc2)cc1OC (stereo unspecified),,13 µM (active)
COc1cc(-c2noc(C)c2/C=C/c2ccc(OC(C)=O)cc2)cc(OC)c1OC,,0.627 µM (active)
COc1cc(/C=C2\SC(=S)N(Nc3ncc(C(F)(F)F)cc3Cl)C2=O)ccc1O,,18.4 µM (active)

SMILES,max response,Potency
O=C1c2cccc3c([N+](=O)[O-])ccc(c23)C(=O)N1c1ccccn1,-0.304% (inactive),
O=C(N/N=C/c1c(O)n(-c2ccc(Cl)cn2)c(=O)c2ccccc12)c1ccncc1,-9.07% (inactive),
COc1ccc(NC(=O)c2sc3nc4c(cc3c2N)CN(Cc2ccccc2)CC4)c(OC)c1,,20.6 µM (active)
CN(C)c1ccc(/C=C2\Oc3ccc(C#Cc4cccc(N)c4)cc3C2=O)cc1,,12.5 µM (active)
CCOC(=O)C1CCCN(C(=O)c2ccc3nc(-c4cccc(OC)c4)oc3c2)C1 (stereo unspecified),-18.5% (inactive),
Fc1cccc(Cc2c(-c3ccco3)nc3ccc(Br)cn23)c1,-28.7% (inactive),
O=C(Cn1c(=O)n(Cc2ccco2)c(=O)c2sc3ccccc3c21)Nc1ccccc1C(F)(F)F,,14.6 µM (active)
COc1cccc2nccc(/C=C/c3ccc(N(C)C)cc3)c12,,20.6 µM (active)
CCc1ccc(C(=O)NC(=S)Nc2ccc(N3CCOCC3)cc2)cc1,-0.0784% (inactive),
CCCCN1C(=O)C2Cc3c([nH]c4ccccc34)CN2C1=S (stereo unspecified),,15.8 µM (active)
N#Cc1c(-c2ccc(F)cc2)c(-c2ccc(F)cc2)nn(CCO)c1=O,,7.04 µM (active)
COc1cccc(-c2ccc3c(N)c(C(=O)c4ccc(Br)cc4)sc3n2)c1,,10.3 µM (active)
COc1ccc(NC(=O)/C(C#N)=C\C=C\c2ccco2)cc1,-29.2% (inactive),
Cc1ccc(-c2nc(-c3cc4cccc(OCc5cccc(F)c5)c4oc3=O)no2)cc1,,18.4 µM (active)
COc1cc(C(=O)OCC(=O)Nc2ccc(N3CCOCC3)cc2)ccc1OCC(C)C,1.41% (inactive),
Cc1noc(C)c1C(=O)OCC(=O)Nc1ccccc1SCC#N,-24.1% (inactive),
C=C(NC(=O)C(=C)NC(=O)c1csc(C2=NC3c4csc(n4)C4NC(=O)c5csc(n5)C(C(C)(O)C(C)O)NC(=O)C5CSC(=N5)/C(=C/C)NC(=O)C(C(C)O)NC(=O)c5csc(n5)C3(CC2)NC(=O)C(C)NC(=O)C(=C)NC(=O)C(=C)NC(=O)C(C(C)C)NC2C=Cc3c(C(C)O)cc(nc3C2O)C(=O)OC4C)n1)C(N)=O (stereo unspecified),,12.5 µM (active)
COCc1ccc(O)c2ncccc12,1.62% (inactive),
